# Laboratory results from paper PMC4336329 (PLoS ONE, 2015).
# Hit rate of the full screen: of about 310,000 compounds, about 14,000 (4.5%) showed an effect of 50% or more. The effect is printed as a negative number. The full list was thinned out, with strong results kept by preference.
# Target: human ether-à-go-go-related gene (hERG) potassium channel (human, UniProt Q12809)
# Assay: primary screen, population patch clamp on CHO cells stably expressing hERG; higher = less effect of the substance
# 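Note: peak tail current of the secondary pulse compared with the same well before compound.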
# Sequence of human ether-à-go-go-related gene (hERG) potassium channel (Q12809 whole entry, looked up): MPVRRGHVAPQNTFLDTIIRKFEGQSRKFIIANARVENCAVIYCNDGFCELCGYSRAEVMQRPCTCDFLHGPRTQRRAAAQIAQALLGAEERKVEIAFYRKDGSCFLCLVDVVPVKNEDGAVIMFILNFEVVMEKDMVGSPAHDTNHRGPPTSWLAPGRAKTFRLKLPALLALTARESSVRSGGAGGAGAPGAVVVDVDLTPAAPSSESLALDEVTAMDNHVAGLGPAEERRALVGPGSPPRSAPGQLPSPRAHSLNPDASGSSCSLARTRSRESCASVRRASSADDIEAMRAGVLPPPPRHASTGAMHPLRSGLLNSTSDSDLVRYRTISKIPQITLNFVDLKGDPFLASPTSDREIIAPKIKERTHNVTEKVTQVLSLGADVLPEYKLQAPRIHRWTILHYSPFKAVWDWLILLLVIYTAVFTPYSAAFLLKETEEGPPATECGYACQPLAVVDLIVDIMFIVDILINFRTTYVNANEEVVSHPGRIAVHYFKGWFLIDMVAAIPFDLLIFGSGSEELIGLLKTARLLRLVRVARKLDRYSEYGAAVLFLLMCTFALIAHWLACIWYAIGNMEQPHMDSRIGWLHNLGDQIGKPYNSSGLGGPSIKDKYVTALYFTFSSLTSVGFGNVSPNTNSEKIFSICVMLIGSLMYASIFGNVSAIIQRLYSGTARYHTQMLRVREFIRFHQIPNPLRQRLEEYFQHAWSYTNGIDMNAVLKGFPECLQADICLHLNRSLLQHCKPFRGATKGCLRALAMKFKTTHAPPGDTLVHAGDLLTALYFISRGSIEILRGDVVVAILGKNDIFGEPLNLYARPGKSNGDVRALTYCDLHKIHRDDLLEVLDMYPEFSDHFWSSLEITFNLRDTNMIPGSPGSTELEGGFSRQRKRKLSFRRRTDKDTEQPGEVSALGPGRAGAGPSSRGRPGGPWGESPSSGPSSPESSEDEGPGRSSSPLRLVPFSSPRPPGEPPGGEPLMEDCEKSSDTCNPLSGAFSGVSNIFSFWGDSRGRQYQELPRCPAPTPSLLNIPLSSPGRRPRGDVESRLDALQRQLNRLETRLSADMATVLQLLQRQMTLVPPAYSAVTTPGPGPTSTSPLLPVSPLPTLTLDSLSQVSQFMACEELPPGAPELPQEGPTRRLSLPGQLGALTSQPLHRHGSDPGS
row,Compound,"hERG current change (%, negative = inhibition) at 10uM [%]"
1,Cc1cc(C)n(-c2nc(NCCCO)c3c4c(sc3n2)CCCC4)n1,-17.9
2,OCCC1CN(Cc2cnc(-c3ccccc3)s2)CCN1C1CCCCC1 (centres unmarked),-51.4
3,Fc1ccc(N/N=C(/c2ccccc2)c2ccccn2)cc1,-12.5
4,O=C(Oc1ccccc1C(=S)N1CCOCC1)c1ccccc1,7.59
5,CC(C)OCC1CO1 (centres unmarked),6.9
6,COc1ccc(/C=C(\NC(=O)/C=C/c2ccco2)C(=O)NCCc2nc3ccccc3[nH]2)cc1,-56.6
7,CC(=O)Nc1ccc(NC(=O)CSc2nnc3ccc(-c4ccc(F)cc4)nn23)cc1,16.8
8,CCOC(=O)Cc1nnc(NC(=O)CSc2ncc(-c3ccccc3)nn2)s1,-58.7
9,O=C(OCC1OC(n2ccc(=O)[nH]c2=O)C(Cl)C1O)c1ccccc1 (centres unmarked),-9.37
10,COc1ccc(C)c2sc(N(CCCN(C)C)C(=O)c3ccc(S(=O)(=O)N4CCc5ccccc5C4)cc3)nc12.Cl,9.73
11,Fc1ccc(-n2nnc(-c3ccccc3Cl)n2)cc1,12.2
12,COC(=O)c1ccc(Nc2nc(C)cc(C)n2)cc1,10.9
13,Cc1ccc(C(C)C)c(OCCCCN2CCNCC2)c1.O=C(O)C(=O)O,-6.77
14,COc1ccc(/C=C(/NC(=O)c2ccccc2)C(=O)N2CCCCC2)cc1,-1.39
15,Cc1c(C)n2c(SCC(=O)NCc3ccc4c(c3)OCO4)nnc2[nH]c1=O,7.88
16,COc1ccc(CNS(=O)(=O)c2cc(-c3cc(C)no3)ccc2C(C)C)cc1,-14.9
17,Cc1onc(-c2c(F)cccc2Cl)c1C(=O)O/N=C(\N)c1ccc([N+](=O)[O-])o1,-16.8
18,COc1ccc(CCNC(=O)c2cc3c(=O)n4ccccc4nc3n(CCCN3CCOCC3)c2=N)cc1,-79
19,COCCNC(=O)C1CC2Cn3c(nc4cc(C)c(C)cc43)C2N1C (centres unmarked),8.23
20,O=C(Nc1cccc(S(=O)(=O)N2CCCCC2)c1)Nc1ccc(Cl)cc1Cl,7.77
21,CC(=O)n1cc([C@H]2C=C(C(=O)N3CCN(Cc4ccc5c(c4)OCO5)CC3)O[C@@H](OCc3ccc(CO)cc3)C2)c2ccccc21,3.43

row,Compound,"hERG current change (%, negative = inhibition) at 10uM [%]"
1,COc1ccc(CCN2CC(C(=O)NCc3ccc(F)cc3)CC2=O)cc1OC (centres unmarked),2.45
2,C=CCc1cc(Cl)ccc1OCCOCCN(C)C.O=C(O)C(=O)O,-51.5
3,COc1cc(CCC(=O)OCc2ccccc2C#N)cc(OC)c1OC,7.42
4,OCC1(CCOc2ccccc2)CCN(Cc2ccccc2OC(F)F)CC1,-72.5
5,O=C(Nc1ccc(Cl)cc1)N1CCN(c2ncccn2)CC1,-13.2
6,O=C(NCc1ccccc1)c1ccc[n+]([O-])c1,30.8
7,O=C(NCCOc1ccccc1)C1CCC(=O)N(CCc2ccc(Cl)cc2)C1 (centres unmarked),-88.2
8,CCCC(=O)NC(=S)Nc1cccc(Cl)c1N1CCCCC1,14.1
9,COc1cc(CN(CCN(C)C)Cc2ccccc2)ccc1OCc1ccccc1.O=C(O)C(=O)O,-31
10,CN1C(=O)c2cccc(NCCCCCCN3C(=O)c4ccccc4C3=O)c2C1=O,5.41
11,O=C(NCC1CCCO1)c1cccc(Oc2c(Cl)cccc2[N+](=O)[O-])c1 (centres unmarked),-0.562
12,Cc1ccc(Oc2ccc(C(=O)NC3CCSC3=O)cn2)cc1 (centres unmarked),12
13,O=C(NCCc1cnccn1)C1CCC(=O)N(Cc2ccc(Cl)cc2)C1 (centres unmarked),2.46
14,COc1ccccc1C(=O)Nc1c(C(=O)N2CCN(C)CC2)oc2ccccc12,-45.2
15,O=C(CN1CCN(Cc2ccc(Cl)cc2)C1=O)NCc1cccs1,-57.6
16,COC(CNc1ccc([N+](=O)[O-])c(NCC(OC)OC)c1C#N)OC,5.62
17,Cc1c(Cl)cccc1NC(=S)/C(=C(\[O-])c1ccc(Cl)s1)[n+]1ccccc1,3.76
18,C=CCN(c1ccccc1)S(=O)(=O)c1cccc(C(=O)NNC(=O)c2ccncc2)c1,-7.43
19,Cc1cc(O)c(CN2CC=C(c3ccccc3)CC2)cc1C(C)C,-14.1
20,COc1ccc(NC(=O)NCCCN2CCCC2=O)cc1,4.11
